# Reference: PubChem BioAssay (EPA / NIEHS)
# Values joined by “and” are separate entries in the source; they are usually repeats but may differ in a detail not shown here. Equal entries are not always repeated. Some compounds were tested as several samples or in several runs, with calls that do not always agree. Active and inactive are the calls of the source. How the source made its calls: active means hit-call score of the fitted dose curve at least 0.9, where 1 is the maximum; inactive means score below 0.9.
# Read-out: Plasminogen activator inhibitor-1 (PAI1), SERPINE1 (gene 5054)
# Assay: BSK_KF3CT_PAI1: BioMAP Diversity Plus: KF3CT Assay for Plasminogen activator inhibitor-1 (PAI1) Biomarker Activity (AID 2284252)
# Details: primary human keratinocytes with fibroblasts
# Outline: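 ELISA read-out of PAI-1 taken 24 h after chemical treatment of a human skin primary co-culture of keratinocytes and foreskin fibroblasts. Increases over DMSO-treated wells defined activity.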
Compound,AC50,outcome
O=S(=O)(OCC(F)F)C(F)(F)F,0.324 µM (active),inactive
CCCCCCOC(=O)c1ccccc1O,17.4 µM (active),inactive
FC(F)(F)C(F)(F)C(F)(F)CI,,inactive
FC(F)(I)C(F)(F)C(F)(F)C(F)(F)I,52.5 µM (active) and 47 µM (active) and 54.9 µM (active),
FC(F)(F)C(F)(F)C(F)(F)C(F)(F)C(F)(F)C(F)(F)C(F)(F)I,,inactive
OCCCC(F)(F)C(F)(F)C(F)(F)C(F)(F)C(F)(F)C(F)(F)C(F)(F)F,21.7 µM (active) and 46.1 µM (active),
COC(=O)CCC(F)(F)C(F)(F)C(F)(F)C(F)(F)F,,inactive
OCC(F)(F)C(F)(F)C(F)(F)C(F)F,1.23 µM (active),inactive
CCCCC(CC)COP(=O)(O)OCC(CC)CCCC (stereo not drawn),31.1 µM (active) and 26.6 µM (active),
FC1CC(F)(F)C(F)(F)C1(F)F (stereo not drawn),,inactive
O=C(O)C(F)(F)C(F)(F)C(F)(F)C(F)(F)F,,inactive
O=S(=O)(O)C(F)(F)C(F)(F)C(F)(F)C(F)(F)C(F)(F)C(F)(F)C(F)(F)F,,inactive
O=C(CC(=O)C(F)(F)C(F)(F)F)C(F)(F)F,,inactive

# Read-out: Monocyte Chemoattractant Protein-1 (MCP1), CCL2 (gene 6347)
# Assay: BSK_IMphg_MCP1: BioMAP Diversity Plus: IMphg Assay for Monocyte Chemoattractant Protein-1 (MCP1) Biomarker Activity (AID 2284253)
# Details: primary human endothelial cells with macrophages
# Outline: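 Human venular endothelial cells co-cultured with macrophages; MCP-1 measured by ELISA 24 hours post-dose and fitted against DMSO. Cytotoxicity monitored by SRB total-protein staining in parallel cultures.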
Compound,outcome,AC50
CC(C)(C)C(=O)CC(=O)C(F)(F)C(F)(F)C(F)(F)F,inactive,
OCC(F)(F)C(F)(F)C(F)(F)C(F)(F)C(F)(F)C(F)(F)F,inactive,
FC(F)(F)C(F)(F)C(F)(F)C(F)(F)C(F)(F)C(F)(F)C(F)(F)Br,inactive,
C=CC(F)(F)C(F)(F)C(F)(F)C(F)(F)C(F)(F)C(F)(F)C(F)(F)C(F)(F)F,inactive,
C=CC(=O)OCC(F)(F)C(F)(F)C(F)(F)C(F)(F)COC(=O)C=C,,30 µM (active)
FC(F)(F)C(F)(F)C(F)(F)C(F)(F)C(F)(F)C(F)(F)CC1CO1 (stereo not drawn),inactive,
OCC(F)(F)C(F)(F)C(F)(F)F,inactive,
O=C(O)C(F)(F)C(F)(F)C(F)(F)C(F)(F)C(F)(F)C(F)(F)C(F)(F)C(F)(F)C(F)(F)C(F)(F)C(F)(F)C(F)(F)F,inactive,
O=S(=O)(OCC(F)F)C(F)(F)F,inactive,
FC(F)(F)C(F)(F)C(F)(F)CI,inactive,
OCCCC(F)(F)C(F)(F)C(F)(F)C(F)(F)C(F)(F)C(F)(F)C(F)(F)F,,52 µM (active) and 24.2 µM (active)
COC(=O)CCC(F)(F)C(F)(F)C(F)(F)C(F)(F)F,inactive,
O=C(O)C(F)(F)C(F)(F)C(F)(F)C(F)(F)F,inactive,
O=S(=O)(O)C(F)(F)C(F)(F)C(F)(F)C(F)(F)C(F)(F)C(F)(F)C(F)(F)F,inactive,

# Read-out: Interleukin-8 (IL8), CXCL8 (gene 3576)
# Assay: BSK_KF3CT_IL8: BioMAP Diversity Plus: KF3CT Assay for Interleukin-8 (IL8) Biomarker Activity (AID 2284254)
# Details: primary human keratinocytes with fibroblasts
# Outline: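 IL-8 by ELISA in primary human skin co-culture (keratinocytes plus fibroblasts) 24 h post-dose, DMSO as baseline. Cytotoxicity assessed in parallel by sulforhodamine B total-protein staining.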
Compound,outcome,AC50
CC(C)(C)C(=O)CC(=O)C(F)(F)C(F)(F)C(F)(F)F,inactive,
O=C(O)C(F)(F)C(F)(F)OC(F)(F)F,inactive,
OCC(F)(F)C(F)(F)C(F)(F)C(F)(F)C(F)(F)C(F)(F)F,inactive,
FC(F)(F)C(F)(F)C(F)(F)C(F)(F)C(F)(F)C(F)(F)C(F)(F)Br,inactive,
C=C(C)C(=O)OCC(F)(F)C(F)(F)C(F)(F)F,inactive,
OCC(F)(F)C(F)(F)C(F)(F)C(F)(F)C(F)(F)C(F)F,inactive,
C=CC(F)(F)C(F)(F)C(F)(F)C(F)(F)C(F)(F)C(F)(F)C(F)(F)C(F)(F)F,inactive,
Cc1ccc(S(=O)(=O)OCC(F)(F)C(F)(F)C(F)(F)C(F)(F)C(F)(F)C(F)F)cc1,inactive,
N=C(N)C(F)(F)C(F)(F)C(F)(F)C(F)(F)C(F)(F)C(F)(F)C(F)(F)F,inactive,
CCO[Si](CCC(F)(F)C(F)(F)C(F)(F)C(F)(F)C(F)(F)C(F)(F)F)(OCC)OCC,inactive,
FC(F)(F)C(F)(F)CNCC(F)(F)C(F)(F)F,inactive,
C=CC(=O)OCC(F)(F)C(F)(F)C(F)(F)C(F)(F)COC(=O)C=C,,17.3 µM (active) and 18.9 µM (active)
FC(F)(F)C(F)(F)C(F)(F)C(F)(F)C(F)(F)C(F)(F)CC1CO1 (stereo not drawn),inactive,
OCCCC(F)(F)C(F)(F)C(F)(F)F,inactive,
O=C(Cl)C(F)(F)C(F)(F)C(F)(F)C(F)(F)C(F)(F)C(F)(F)C(F)(F)C(F)(F)F,inactive,30 µM (active)
O=C(O)C(F)(F)C(F)(F)C(F)(F)C(F)(F)C(F)(F)C(F)(F)C(F)(F)C(F)(F)Cl,,55.2 µM (active) and 45.8 µM (active)
FC(F)(F)C(F)(F)C(F)(F)C(F)(F)C(F)(F)CCI,inactive,
O=C(O)C(F)(F)C(F)(F)C(F)(F)C(F)(F)C(F)(F)C(F)(F)C(F)(F)C(F)(F)C(F)(F)C(F)F,inactive,

Compound,outcome,AC50
O=P(O)(O)OCCC(F)(F)C(F)(F)C(F)(F)C(F)(F)C(F)(F)C(F)(F)F,inactive,
FC(F)(Br)C(F)(F)C(F)(F)C(F)(F)C(F)(F)C(F)(F)Br,inactive,30 µM (active)
OCC(F)(F)C(F)(F)C(F)(F)F,inactive,
O=C(O)C(F)(F)C(F)(F)C(F)(F)C(F)(F)C(F)(F)C(F)(F)C(F)(F)C(F)(F)C(F)(F)C(F)(F)C(F)(F)C(F)(F)F,inactive,
O=S(=O)(OCC(F)F)C(F)(F)F,inactive,
CCCCCCOC(=O)c1ccccc1O,inactive,
FC(F)(F)C(F)(F)C(F)(F)CI,inactive,
FC(F)(I)C(F)(F)C(F)(F)C(F)(F)I,inactive,45.8 µM (active) and 47.4 µM (active)
FC(F)(F)C(F)(F)C(F)(F)C(F)(F)C(F)(F)C(F)(F)C(F)(F)I,inactive,
OCCCC(F)(F)C(F)(F)C(F)(F)C(F)(F)C(F)(F)C(F)(F)C(F)(F)F,,49.3 µM (active) and 46.4 µM (active)
COC(=O)CCC(F)(F)C(F)(F)C(F)(F)C(F)(F)F,inactive,
OCC(F)(F)C(F)(F)C(F)(F)C(F)F,inactive,
CCCCC(CC)COP(=O)(O)OCC(CC)CCCC (stereo not drawn),inactive,
FC1CC(F)(F)C(F)(F)C1(F)F (stereo not drawn),inactive,
O=C(O)C(F)(F)C(F)(F)C(F)(F)C(F)(F)F,inactive,
O=S(=O)(O)C(F)(F)C(F)(F)C(F)(F)C(F)(F)C(F)(F)C(F)(F)C(F)(F)F,inactive,
O=C(CC(=O)C(F)(F)C(F)(F)F)C(F)(F)F,inactive,
